Shown are actives, neighbours in structure and some others; about 5.9% of the full set was active somewhere.
KB-3-1 cytotox: kills parental KB-3-1 adenocarcinoma cells. KB-3-1 viability, CellTiter-Glo ATP luminescence, 72 h. Potency, µM (highest dose often 46.1 µM), actives largely listed as cytotoxic. actives 1.4% (n = 400,000). AID 1347075; further: on the % scale 0 is the no-effect control and ±100 the full control effect; nearly all actives have a fitted effect of over 60% in size
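72 h, 37 °C compound treatment of KB-3-1 parental cells; CellTiter-Glo added, 10 min, luminescence read. Data corrected against DMSO-only plates and normalized before curve fitting.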
HepG2 tox: HepG2 cytotoxicity, counter-screen for TGF-b inhibitors | HepG2 CAGA-GFP viability, ATP luminescence, 18 h | Potency, µM (titrated, usually from 46.1 µM), without a hit: at the highest dose activity change, negative = cytotoxicity, hits mostly cytotoxic | actives 0.76% (n = 410,000)
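HepG2 CAGA-GFP cells (1000/well, DMEM with 1% FBS) received compound, then TGF-beta at 500 pg/mL final, and were incubated 18 hours at 37 degrees C. Viability was read by CellTiter-Glo luminescence. Media-only wells were set as complete cell-killing and DMSO as no toxicity.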
TGFb SMAD3 inh: inhibitors of TGF-b signaling; HepG2 CAGA-GFP TGF-b/SMAD3 reporter, GFP fluorescence, 18 h; TGF-beta stimulated, 500 pg/mL final; Potency, µM (titrated, usually from 46.1 µM), for inactives: at the highest dose activity, negative = inhibition, most hits filed as inhibitors; actives 1.2% (n = 410,000); further: on the % scale 0 is the no-effect control and ±100 the full control effect; nearly all actives have a fitted effect of over 65% in size
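HEPG2 CAGA-GFP cells (1000/well, DMEM with 1% FBS) were pre-incubated 2 h at 37 degrees C, given compound by pin tool, then stimulated with TGF-beta at 500 pg/mL final for 18 h before per-cell GFP fluorescence imaging.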
S2 tox: viability counter-screen for ATXN expression inhibitors; S2 cells (HEK-293 line with an ATXN2-luciferase reporter) viability, CellTiter-Fluor protease fluorescence, 24 h; Potency, µM (top dose mostly 56.7 µM), hits mostly cytotoxic; actives 0.49% (n = 400,000); further: nearly all actives have a fitted effect of over 40% in size
KB-V1 MDR tox: kills drug-selected multidrug resistant KB-V1 cells; actives 3.4% (n = 400,000); Potency, µM (highest dose often 46.1 µM), actives largely listed as cytotoxic; KB-V1 MDR cells viability, CellTiter-Glo, 72 h; further: on the % scale 0 is the no-effect control and ±100 the full control effect; nearly all actives have a fitted effect of over 60% in size
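Cytotoxicity toward P-gp-expressing KB-V1 cells was determined as loss of CellTiter-Glo luminescence after 72 h at 37 degrees C. Compounds were tested in quantitative HTS format across a concentration range, with curves fitted to normalized data.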
ATXN2 expr inh: ATXN2 expression inhibition. HEK-293 ATXN2-luciferase reporter, luminescence, 24 h. Potency, µM (titrated, usually from 57 µM), without a hit: at the highest dose activity change, negative = inhibition, actives largely listed as inhibitors. actives 0.72% (n = 360,000); further: on the % scale 0 is the no-effect control and ±100 the full control effect; nearly all actives have a fitted effect of over 55% in size
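qHTS (up to 57 uM final) was run with 24 h compound exposure of reporter cells at 37 °C. Each well was multiplexed: SteadyGlo luminescence measured ATXN2-luciferase expression after a fluorogenic Gly-Phe-AFC viability readout (25 uM final).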
Starred values were filed as active, the others as inactive; i = inactive; ? = inconclusive; . = no result given; ! = a repeat was not active. The call rests on the fitted dose curve; in most records, active means well fitted curve in the direction sought with a large enough effect; inconclusive means small, poorly fitted or top-dose-only effect, or another doubt; inactive means no such curve, though single readings can be large; an effect the other way counts as inactive or inconclusive. Potency means the concentration at half of the fitted maximal effect.

SMILES	KB-3-1 cytotox	HepG2 tox	TGFb SMAD3 inh	S2 tox	KB-V1 MDR tox	ATXN2 expr inh
CCC(=O)NC(NC(=S)Nc1cccc2cccnc12)C(Cl)(Cl)Cl (centres undefined)	i	2%	-4%	i	i	-4%
CCc1cccc(C)c1NC(=O)Cn1c(=O)cc(C(F)(F)F)c2c(C)nn(C)c21	i	0%	-12%	i	i	10%
CC(C)[C@H](NS(=O)(=O)c1cccc(Cl)c1)C(=O)OCC(=O)N1CCN(c2ccccc2)CC1	i	4%	-6%	i	7.3µM*	?
COc1ccc(OC)c(S(=O)(=O)n2cnc3ccccc32)c1	?	-12%	2%	i	23µM*	-30%
CN(C)C(=S)N=Nc1[nH]c2ccccc2c1O	i	-72%	2.8µM*	.	i	.
COc1cc(-c2ccc(Cl)cn2)cc2c1OCCN(S(=O)(=O)C[C@]13CC[C@H](CC1=O)C3(C)C)C2	.	.	.	i	.	.
CC(C)c1ccc(NC(=O)CSC2=Nc3ccccc3C3=NC(CC(=O)NCc4ccco4)C(=O)N23)cc1 (centres undefined)	i	-11%	0%	.	i	.
COc1cccc(NC(=O)CSc2nccn2Cc2ccc3c(c2)OCO3)c1	i	-8%	0%	i	i	0%
COC(=O)[C@]12CCC(C)(C)C[C@@H]1[C@@H]1C(=O)C=C3[C@@]4(C)C=C(C#N)C(=O)C(C)(C)[C@@H]4CC[C@@]3(C)[C@]1(C)CC2	.	.	.	2.5µM*	.	1.7µM*
COc1ccc(CN(C(=O)Nc2ccc(C)c(F)c2)C2CCN(C(C)=O)CC2)cc1	i	-17%	-13%	i	i	-11%
COc1ccc(CN2C[C@@H](CO)O[C@@H](n3cnc4c(NCCO)ncnc43)C2)cc1	i	2%	21%	i	i	-6%
Cc1cccc(N(C)C(=O)Cn2c(=O)oc3cc(S(=O)(=O)N4CCCCC4)ccc32)c1	i	-4%	-4%	?	i	2%
CCn1c(CC(=O)Nc2cccc(Cl)c2Cl)nnc1SCCOc1ccc(OC)cc1	i	4%	-3%	i	21µM*	12%
CCN(CC)CCCNc1ccc2ncn3c4ccc(O)cc4c(=O)c1c23	23µM*	-29%	16%	?	?	?
CCOC(=O)c1cnc2c(OC)cccc2c1Nc1cccc(O)c1	?	4%	-4%	i	13µM*	-20%
Cc1cnn(C(=O)c2cc(-c3ccccc3)nc3ccccc23)c1	i	10µM*	?	i	i	-5%
CC1Cc2ccccc2N1C(=O)c1ccc(N2CCCC2)c([N+](=O)[O-])c1 (centres undefined)	i	-40%	-25%	i	i	?
Cc1cnc(CNC(=O)c2csc([C@@H]3O[C@H](CO)[C@H](O)[C@H](O)[C@H]3O)n2)cn1	i	-1%	4%	i	i	3%
COc1ccc(Cl)cc1NC(=O)Cn1c(=O)n2nc(-c3ccccc3)nc2c2ccccc21	.	-24%	-41%	.	.	.
CC(=O)Nc1ccc(NC(=O)c2nc(S(=O)(=O)Cc3ccc(F)cc3)ncc2Cl)cc1	.	4µM*	2.8µM*	.	.	.
CC1CCN(C(c2cccs2)c2nnnn2Cc2ccccc2)CC1 (centres undefined)	?	-2%	?	i	15µM*	0%
CC1=C(C(=O)Nc2cccc(C(F)(F)F)c2)C(c2ccccc2)n2ncnc2N1 (centres undefined)	i	-21%	-5%	i	?	-2%
CCn1c(SCC(=O)NC2CCCCC2C)nnc1-c1ccc(OC)cc1 (centres undefined)	i	-5%	-11%	i	2.6µM*	-6%
Cc1ccc(C(C)NC(=O)/C(C#N)=C\c2c(C)[nH]c3ccccc23)cc1 (centres undefined)	i	-67%	?	i	12µM*	7%
CCOc1ccc(NC(=O)Nc2cccc(C(=O)O)c2)cc1	i	-55%	-13%	i	?	1µM*
SMILES	KB-3-1 cytotox	HepG2 tox	TGFb SMAD3 inh	S2 tox	KB-V1 MDR tox	ATXN2 expr inh
COc1ccccc1C1CN(CC(=O)N2CCC(N3CCOCC3)CC2)Cc2ccccc2O1 (centres undefined)	.	.	.	i	.	.
COc1ccc(SC[C@H](C)CN2CC[C@H](NC(=O)OCc3ccccc3)CCC2=O)cc1	15µM*!	-20%	-18%	i	12µM*!	-25%
CCN(CC)CCNC(=O)c1ccc2c(c1NCCO)C(=O)c1ccccc1C2=O	?	1µM*	1.3µM*	7.9µM*	7.3µM*	.
Cc1cccc(-n2cnc3cc(C(=O)N4CCc5ccccc54)ccc32)c1	i	-11%	?	i	13µM*	5%
CC1(C)C2CCC1(CS(=O)(=O)Nc1ccc(S(=O)(=O)N3CCCC3)cc1)C(=O)C2 (centres undefined)	i	-3%	?	i	i	-4%
Cc1ccc2c(c1)N(CC(=O)OC(CC(C)C)C(=O)NC1CCCC1)C(=O)CO2 (centres undefined)	i	-31%	-33%	i	3.7µM*	-9%
C=C[C@H](CC(C)C)N(Cc1ccccc1)S(=O)(=O)N(Cc1ccccc1)[C@H](C=C)CC(C)C	i	10%	0%	.	i	.
C(=N\N1CCN(C2c3ccccc3-c3ccccc32)CC1)/c1ccccn1	?	-19%	-1%	i	18µM*	-19%
O=C(C1=C(c2ccccc2)C(=O)c2ccccc2C1=O)c1ccccc1	?	10µM*	5.6µM*	.	?	?
CC(C)CCn1cnc2c(sc3nc4c(cc32)CSC(C)(C)C4)c1=O	i	-3%	?	i	?	118%
CCOCCCn1c(SCC(=O)N2CCOCC2)nc2ccccc2c1=O	i	-17%	-5%	i	?	19%
O=C1NC(=S)N/C1=C/c1cccn1-c1ccc([N+](=O)[O-])cc1	i	-43%	7.1µM*	i	i	-9%
O=C1c2cc3ccccc3c(-c3ccccc3)c2C(=O)N1c1ccccn1	i	-29%	-10%	i	13µM*	-2%
COc1ccc(C)cc1NC(=O)Cn1c(=O)cc(C)c2c(C)nn(C)c21	.	-8%	.	.	.	.
COc1ccc(OC)c(C2C(C#N)=C(N)Oc3cc(N)ccc32)c1 (centres undefined)	?	-18%	-4%	i	?	8%
Cc1ccc(Nc2c(-c3ccc(C)o3)nc3cccc(C)n23)cc1	i	-90%	?	?	i	?
CC1(C)C(N(O)C(=O)Nc2ccccc2)N(c2cccc(Cl)c2)C(=O)N1O (centres undefined)	i	-12%	4%	i	i	-9%
COc1ccccc1Nc1ncccc1C(=O)NCc1ccccc1	?	-5%	9%	i	i	-4%

Source: PubChem BioAssay
